About 580 (24%) of roughly 2,400 compounds were called active.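 The calls were made as follows: active = activity change at or above the mean plus 3 SD of buffer wells without dofetilide, per plate; inactive = the rest.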 A selection follows.
target: Potassium voltage-gated channel subfamily KQT member 2 (Rattus norvegicus) (UniProt O88943); assay: rat KCNQ2 channel activation by compounds alone, confirmation, counter-screen for hERG block protector project, cell-based, CHO, FluxOR thallium flux (AID 1942); details: CHO-KCNQ2 cells, FluxOR thallium flux fluorescence; at 10 µM; stronger effect = higher value;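 also: normalized value minus buffer-control mean plus three SD of buffer wells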
Sequence (O88943 whole entry, looked up): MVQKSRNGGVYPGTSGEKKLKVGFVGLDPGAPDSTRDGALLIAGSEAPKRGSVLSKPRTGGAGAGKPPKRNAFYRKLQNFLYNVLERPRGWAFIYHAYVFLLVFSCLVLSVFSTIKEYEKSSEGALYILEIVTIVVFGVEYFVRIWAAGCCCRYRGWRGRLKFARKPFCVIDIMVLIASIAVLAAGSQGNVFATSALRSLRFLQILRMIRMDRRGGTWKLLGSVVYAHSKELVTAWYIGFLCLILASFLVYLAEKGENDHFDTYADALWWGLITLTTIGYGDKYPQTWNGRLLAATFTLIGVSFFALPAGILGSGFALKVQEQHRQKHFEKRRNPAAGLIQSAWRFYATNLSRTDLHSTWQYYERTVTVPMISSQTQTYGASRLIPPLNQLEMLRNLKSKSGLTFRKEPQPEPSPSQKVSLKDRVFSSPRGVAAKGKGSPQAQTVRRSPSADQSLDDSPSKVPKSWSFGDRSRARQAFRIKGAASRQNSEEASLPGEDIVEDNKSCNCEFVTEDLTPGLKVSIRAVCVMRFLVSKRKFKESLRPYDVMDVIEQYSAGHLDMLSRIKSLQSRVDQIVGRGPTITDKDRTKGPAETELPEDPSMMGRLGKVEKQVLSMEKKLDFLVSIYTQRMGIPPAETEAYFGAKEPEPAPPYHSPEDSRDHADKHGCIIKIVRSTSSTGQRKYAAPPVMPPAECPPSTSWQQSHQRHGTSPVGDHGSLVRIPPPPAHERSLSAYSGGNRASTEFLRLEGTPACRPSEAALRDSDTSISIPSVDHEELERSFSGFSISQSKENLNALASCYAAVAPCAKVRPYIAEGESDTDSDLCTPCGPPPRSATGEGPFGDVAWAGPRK

Row | Compound | activity change, less the hit threshold
1 | Cc1nn(Cc2ccccc2)c2c1C(c1cccnc1)C(C#N)=C(N)O2 (centres undefined) | -10.8% (inactive)
2 | CCCCN(C(=O)CNC(=O)c1cccs1)C(C(=O)NC1CCCC1)c1ccncc1 (centres undefined) | -7.8% (inactive)
3 | COc1ccc(C(=O)Nc2ccc(-n3nncc3C(C)(C)C)cc2)cc1 | 17.5% (active)
4 | C=C(C)CSc1nc(N)cc(=O)[nH]1 | -12% (inactive)
5 | CCC1(C)Cc2c(sc3[nH]c(=S)n(Cc4ccccc4)c(=O)c23)CO1 (centres undefined) | 48.6% (active)
6 | Cc1ccc(S(=O)(=O)N2CCOCC2)cc1NC(=O)CSc1nc2ccccc2c(=O)n1Cc1ccccc1 | -8.2% (inactive)
7 | CC(NC(=O)c1ccc(Br)cc1)c1ccc2c(c1)CCCC2 (centres undefined) | 33.3% (active)
8 | CCOC(=O)c1cc2c(nc1NC(=S)NCc1ccccc1)CCCC2 | -13.9% (inactive)
9 | C/C(=N\NC(=O)COc1ccc(C)cc1C(C)C)c1ccc(-n2ccnc2)cc1 | -22.3% (inactive)
10 | COc1ccccc1NC(=O)C1CCCN1C(=O)NCc1ccccc1 (centres undefined) | -24.2% (inactive)
11 | Cc1ccc(NC(=O)C(=O)NNC(=O)c2cccs2)cc1 | 60.8% (active)
12 | OCCN1CCN(c2ncnc3c2sc2nc(N4CCOCC4)c4c(c23)CCC4)CC1 | -19.1% (inactive)
13 | CCCCn1nc(NC(=O)COC)c2cc3ccc(C)cc3nc21 | -8.8% (inactive)
14 | Cc1ccc(NS(=O)(=O)c2ccc(NC(=O)c3ccccc3C(=O)O)cc2)cc1C | -17% (inactive)
15 | Cc1cc(S(=O)(=O)N2CCOCC2)ccc1OCC(=O)NCc1ccco1 | -12.9% (inactive)
16 | COc1ccc(-c2cnn(C3CCS(=O)(=O)C3)c2N)cc1 (centres undefined) | -16.8% (inactive)
17 | O=C(OCC(=O)N1CCOCC1)c1ccc(Cl)cc1[N+](=O)[O-] | -13.6% (inactive)
18 | Cc1cc2nccc(-c3ccc(Cl)cc3Cl)n2n1 | -9.7% (inactive)
19 | Cc1cccc(NC(=S)c2nc3ccccc3s2)c1 | -23.6% (inactive)
20 | COc1cc(Br)cc(C=Nc2cccc(C(F)(F)F)c2)c1O | 5.7% (active)
21 | CCc1nnc(NC(=O)CSc2nc(-c3ccccc3)cc(-c3ccc(OC)cc3)c2C#N)s1 | -24.2% (inactive)
22 | O=C(NC(=S)Nc1cccnc1)c1cc2ccccc2o1 | 10.1% (active)

Row | Compound | activity change, less the hit threshold
23 | COC(=O)CSc1nnc(COc2ccc3ccccc3c2)o1 | -16% (inactive)
24 | COc1ccc([N+](=O)[O-])cc1N(CC(=O)NCc1ccco1)S(C)(=O)=O | -12.1% (inactive)
25 | C/C(CC(=O)Nc1ccccn1)=N\NC(=O)C(=O)Nc1cccc(Cl)c1C | 1.1% (active)
26 | Cn1nnnc1SCC(=O)Nc1ccccn1 | -5.9% (inactive)
27 | O=c1c2ccccc2[nH]c(=S)n1CCc1ccccc1 | 10.3% (active)
28 | O=C(COc1ccc(Cl)cc1)NNC(=O)C(=O)NC1CCCCC1 | -11.2% (inactive)
29 | Cc1ccc(NC(=S)c2nc3ccccc3s2)cc1 | -9.6% (inactive)
30 | Cc1sc2nc(CN3CCOCC3)[nH]c(=S)c2c1C | 93.4% (active)
31 | COc1cc(CNn2nnnc2N)ccc1OCC(=O)NC(C)(C)C | -20% (inactive)
32 | O=c1oc2ccccc2c(NC2CCCCC2)c1NS(=O)(=O)c1ccc(Cl)cc1 | -14.5% (inactive)
33 | Oc1c(Br)cc(Br)cc1CNc1cccc2cccnc12 | -29.6% (inactive)
34 | COc1ccc(Cl)cc1C(=O)NNC(=S)NC(=O)/C=C/c1ccco1 | -17% (inactive)
35 | CCN1CCN(C(=O)c2ccc(Cn3c(=O)[nH]c4cc(OC)c(OC)cc4c3=O)cc2)CC1 | -7.7% (inactive)
36 | CC(/C=C1\SC(=S)N(NS(=O)(=O)c2ccc(C)cc2)C1=O)=C\c1ccccc1 | 8.8% (active)
37 | Cc1nn(C)c(C(=O)NC(=S)Nc2ccc([N+](=O)[O-])cc2)c1Cl | 7.5% (active)
38 | CCC[C@H]1COCCS(=O)(=O)N1Cc1ccc(Br)cc1 | -9.4% (inactive)
39 | COc1cccc(CCNS(=O)(=O)CCNC(=O)c2cccc(OC)c2)c1 | -13.6% (inactive)
40 | CN(C)C(=O)c1ccc(NC(=O)c2cncc(Br)c2)cc1 | -12% (inactive)
41 | Cc1ccc(Nc2nc(-c3ccncc3)cs2)cc1 | -17.9% (inactive)
42 | Fc1cccc(C2NN=C(c3ccccc3)S2)c1 (centres undefined) | -7.2% (inactive)
43 | CCOCCCn1c(=S)[nH]c2cc(C(=O)NCCOC)ccc2c1=O | -10.4% (inactive)
44 | Nn1c(SCC(=O)Nc2ccc(OC(F)F)cc2)nnc1-c1ccco1 | -14.7% (inactive)

Row | Compound | activity change, less the hit threshold
45 | Cc1c(/C=C2\SC(=O)N(CC(=O)Nc3ccc4c(c3)OCO4)C2=O)c2ccccc2n1C | -15.7% (inactive)
46 | O=C1c2ccccc2NC(c2ccc(Br)s2)N1O (centres undefined) | 70.9% (active)
47 | CCCC(=O)NC(=S)Nc1nc(-c2ccc(OC)cc2)cs1 | -16.3% (inactive)
48 | CCCn1c(SCN2C(=O)c3ccccc3C2=O)nc2cc(Cl)ccc2c1=O | 21.1% (active)
49 | O=c1c2cc(Cl)ccc2nc(-c2ccccc2)n1O | 27.1% (active)
50 | O=C(NC(=S)Nc1ccccc1Cl)c1ccco1 | 10.4% (active)
51 | c1ccc2c(c1)c1ccccc1n1c(-c3ccc4c(c3)OCO4)nnc21 | -10% (inactive)
52 | COCCn1c(SCC(=O)Nc2cc(C)cc(C)c2)nc2ccccc2c1=O | -17.4% (inactive)
53 | O=c1[nH]c(=S)[nH]c2c1C(c1ccc(Br)cc1)c1c([nH]c(=S)[nH]c1=O)O2 | -17.1% (inactive)
54 | Cn1cc([N+](=O)[O-])c(C(=O)NCc2cc3cc(Cl)ccc3[nH]2)n1 | -13.6% (inactive)
55 | S=C(N/N=C/c1cccc2ccccc12)Nc1cccc(Cl)c1 | -17.2% (inactive)
56 | CC1Cc2ccccc2N1C(=S)NC(=O)C1(C)CC1(Cl)Cl (centres undefined) | 38.1% (active)
57 | C=CCN(CC=C)C(=S)NC(=O)c1ccc([N+](=O)[O-])cc1 | 48.5% (active)
58 | CCOc1ccc(/C=C2\CCc3ccccc3C2=O)cc1 | -13.5% (inactive)
59 | Cc1ccc(NC(=O)C(=O)NNC(=O)c2ccccc2C)cc1Cl | 90.3% (active)
60 | C/C(=N\NC(=O)c1ccoc1C)c1cccc2ccccc12 | 55% (active)
61 | COc1ccc2c(C(=O)CN3CCN(c4ccccc4)CC3)c[nH]c2c1 | -21.6% (inactive)
62 | COc1ccc(NC(=O)COC(=O)c2c(C)noc2C)c(OC)c1 | -8.1% (inactive)
63 | Cc1ccc(-c2c(=O)n(O)c3ccccc3[n+]2[O-])cc1 | 59.1% (active)
64 | CCC1=C(OC(=O)N(CC)CC)N2C(=O)OC(=NCC3CC3)[C@]2(C)[C@H]2C1=CC[C@H]1C(=O)N(C)C(=O)[C@H]12 | -15.9% (inactive)
